Source: the supplement of paper PMC11732987, “Enantioselective OTUD7B fragment discovery through chemoproteomics screening and high-throughput optimisation” (Communications Chemistry, 2025)

Legend:
Assay in all cases: log2 ratio of Biotin-Ahx-Ub-VS probe labelling (fragment/DMSO); higher = less target engagement (more negative = stronger competition), active = hit call of the paper (q ≤ 0.05, log2 ratio ≤ -1)
Details in all cases: compound concentration: 200 uM; treatment time: 3 h
USP9X = USP9X (UniProt Q93008)
How it was run: (§1)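 HEK293T lysate in Tris/CHAPS/IGEPAL buffer with protease inhibitors (495 µg per sample) was given fragment at 200 µM or vehicle for 3 h, in triplicate. It then received Biotin-Ahx-Ub-VS at 0.5 µM final for 1 h. Labelled DUBs were NeutrAvidin-enriched, digested with LysC and trypsin, and run by diaPASEF LC-MS/MS. Values are average log2 fragment/vehicle ratios by unpaired t-test on global-median-normalised Spectronaut quantities of proteins with ≥2 unique peptides.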

UniProt O00487 = target: UniProt O00487
How it was run: as §1

UniProt O00507 = target: UniProt O00507
How it was run: as §1

UniProt P51784 = target: UniProt P51784
How it was run: as §1

UniProt Q5T2D3 = target: T1, UniProt Q5T2D3
T1 sequence (whole entry): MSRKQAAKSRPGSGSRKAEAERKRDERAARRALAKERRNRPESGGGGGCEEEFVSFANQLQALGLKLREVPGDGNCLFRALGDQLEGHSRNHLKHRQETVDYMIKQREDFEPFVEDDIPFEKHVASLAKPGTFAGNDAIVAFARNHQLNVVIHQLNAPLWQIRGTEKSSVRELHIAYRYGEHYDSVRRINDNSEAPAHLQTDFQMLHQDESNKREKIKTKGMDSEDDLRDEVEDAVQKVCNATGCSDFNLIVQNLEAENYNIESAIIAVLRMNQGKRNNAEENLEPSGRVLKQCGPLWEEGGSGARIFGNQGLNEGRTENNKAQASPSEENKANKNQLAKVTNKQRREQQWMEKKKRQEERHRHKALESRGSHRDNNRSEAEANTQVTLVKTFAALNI
How it was run: as §1

UniProt Q8TE49 = target: T2, UniProt Q8TE49
T2 sequence (whole entry): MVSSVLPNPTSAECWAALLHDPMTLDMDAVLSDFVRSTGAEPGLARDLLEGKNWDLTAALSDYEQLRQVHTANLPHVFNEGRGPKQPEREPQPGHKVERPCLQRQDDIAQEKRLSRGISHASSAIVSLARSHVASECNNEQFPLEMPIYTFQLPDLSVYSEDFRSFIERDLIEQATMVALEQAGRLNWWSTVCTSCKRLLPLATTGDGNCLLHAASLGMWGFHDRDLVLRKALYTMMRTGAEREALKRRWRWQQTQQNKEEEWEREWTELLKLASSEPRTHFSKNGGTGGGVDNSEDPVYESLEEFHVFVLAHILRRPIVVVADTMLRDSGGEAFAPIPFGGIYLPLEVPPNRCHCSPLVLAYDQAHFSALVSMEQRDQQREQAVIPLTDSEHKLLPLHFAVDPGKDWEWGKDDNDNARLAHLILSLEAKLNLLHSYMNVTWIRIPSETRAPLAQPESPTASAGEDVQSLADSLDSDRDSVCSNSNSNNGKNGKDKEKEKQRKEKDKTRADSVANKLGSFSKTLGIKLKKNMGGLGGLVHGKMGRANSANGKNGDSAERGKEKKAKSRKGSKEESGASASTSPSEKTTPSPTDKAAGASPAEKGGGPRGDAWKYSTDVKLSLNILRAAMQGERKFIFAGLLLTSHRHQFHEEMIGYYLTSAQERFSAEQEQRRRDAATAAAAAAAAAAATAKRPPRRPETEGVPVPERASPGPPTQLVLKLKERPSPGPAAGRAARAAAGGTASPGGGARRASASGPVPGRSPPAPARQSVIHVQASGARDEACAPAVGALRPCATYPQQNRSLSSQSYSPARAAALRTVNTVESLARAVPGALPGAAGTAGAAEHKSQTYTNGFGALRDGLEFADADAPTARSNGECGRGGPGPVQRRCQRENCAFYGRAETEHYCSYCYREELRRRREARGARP
How it was run: as §1

UniProt Q9P2H5 = target: T3, UniProt Q9P2H5
T3 sequence (whole entry): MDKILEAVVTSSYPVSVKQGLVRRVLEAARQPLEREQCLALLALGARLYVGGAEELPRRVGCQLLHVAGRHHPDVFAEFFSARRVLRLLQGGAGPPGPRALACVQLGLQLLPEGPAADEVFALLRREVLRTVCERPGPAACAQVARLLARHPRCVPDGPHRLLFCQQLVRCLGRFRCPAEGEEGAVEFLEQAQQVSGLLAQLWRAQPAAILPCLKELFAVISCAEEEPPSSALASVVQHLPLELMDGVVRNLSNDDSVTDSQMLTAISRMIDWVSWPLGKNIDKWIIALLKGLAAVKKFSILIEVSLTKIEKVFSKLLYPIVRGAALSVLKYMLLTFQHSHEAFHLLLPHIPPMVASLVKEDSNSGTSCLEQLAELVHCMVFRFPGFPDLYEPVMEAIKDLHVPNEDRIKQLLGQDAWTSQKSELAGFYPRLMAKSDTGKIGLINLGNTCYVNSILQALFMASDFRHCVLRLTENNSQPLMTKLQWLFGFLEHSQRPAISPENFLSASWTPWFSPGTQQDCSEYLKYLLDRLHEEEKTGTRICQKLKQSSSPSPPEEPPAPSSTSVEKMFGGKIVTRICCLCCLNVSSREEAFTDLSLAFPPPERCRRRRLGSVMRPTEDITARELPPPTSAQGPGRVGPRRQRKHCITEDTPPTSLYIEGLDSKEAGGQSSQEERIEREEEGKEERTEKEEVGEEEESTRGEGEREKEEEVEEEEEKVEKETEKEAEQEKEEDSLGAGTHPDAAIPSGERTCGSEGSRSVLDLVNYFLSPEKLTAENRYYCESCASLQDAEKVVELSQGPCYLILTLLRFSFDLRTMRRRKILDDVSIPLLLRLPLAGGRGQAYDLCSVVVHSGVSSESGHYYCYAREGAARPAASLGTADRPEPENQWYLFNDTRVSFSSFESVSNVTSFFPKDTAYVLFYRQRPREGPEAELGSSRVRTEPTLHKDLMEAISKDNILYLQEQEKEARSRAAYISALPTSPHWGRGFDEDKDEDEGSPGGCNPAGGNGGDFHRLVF
How it was run: as §1

UniProt Q9UGI0 = target: T4, UniProt Q9UGI0
T4 sequence (whole entry): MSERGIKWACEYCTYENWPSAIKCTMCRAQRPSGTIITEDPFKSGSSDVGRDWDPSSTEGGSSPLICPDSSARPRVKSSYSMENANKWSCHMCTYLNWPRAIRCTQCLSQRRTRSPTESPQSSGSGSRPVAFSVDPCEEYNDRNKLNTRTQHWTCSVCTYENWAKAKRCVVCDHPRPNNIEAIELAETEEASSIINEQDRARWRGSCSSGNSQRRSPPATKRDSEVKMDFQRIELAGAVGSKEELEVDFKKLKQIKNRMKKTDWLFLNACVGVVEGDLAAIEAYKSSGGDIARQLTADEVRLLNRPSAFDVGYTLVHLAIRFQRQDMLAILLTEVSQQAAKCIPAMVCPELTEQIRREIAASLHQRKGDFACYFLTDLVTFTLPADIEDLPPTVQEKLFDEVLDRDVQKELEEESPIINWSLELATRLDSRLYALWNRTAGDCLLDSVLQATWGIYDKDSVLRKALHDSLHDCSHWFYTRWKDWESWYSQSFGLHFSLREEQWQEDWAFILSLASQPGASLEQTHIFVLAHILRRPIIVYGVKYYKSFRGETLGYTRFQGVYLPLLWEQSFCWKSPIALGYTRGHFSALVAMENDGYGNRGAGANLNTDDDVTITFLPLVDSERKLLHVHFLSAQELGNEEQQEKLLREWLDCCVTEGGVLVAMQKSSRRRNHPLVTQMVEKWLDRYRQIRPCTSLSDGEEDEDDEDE
How it was run: as §1

YOD1 = target: T5, YOD1 (UniProt Q5VVQ6)
T5 sequence (whole entry): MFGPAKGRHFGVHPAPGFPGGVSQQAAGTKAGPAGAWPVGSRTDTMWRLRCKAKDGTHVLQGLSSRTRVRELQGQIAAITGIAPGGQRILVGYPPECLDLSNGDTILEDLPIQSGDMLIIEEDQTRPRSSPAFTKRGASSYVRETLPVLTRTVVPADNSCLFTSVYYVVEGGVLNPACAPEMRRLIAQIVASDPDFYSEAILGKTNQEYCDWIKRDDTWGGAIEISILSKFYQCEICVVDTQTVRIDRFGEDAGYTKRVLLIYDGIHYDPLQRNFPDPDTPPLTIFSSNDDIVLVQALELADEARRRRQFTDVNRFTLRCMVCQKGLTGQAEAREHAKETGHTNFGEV
How it was run: as §1

Measured: log2 ratio of Biotin-Ahx-Ub-VS probe labelling

Chain of USP9X (Q93008 whole entry, the tested form may be a part): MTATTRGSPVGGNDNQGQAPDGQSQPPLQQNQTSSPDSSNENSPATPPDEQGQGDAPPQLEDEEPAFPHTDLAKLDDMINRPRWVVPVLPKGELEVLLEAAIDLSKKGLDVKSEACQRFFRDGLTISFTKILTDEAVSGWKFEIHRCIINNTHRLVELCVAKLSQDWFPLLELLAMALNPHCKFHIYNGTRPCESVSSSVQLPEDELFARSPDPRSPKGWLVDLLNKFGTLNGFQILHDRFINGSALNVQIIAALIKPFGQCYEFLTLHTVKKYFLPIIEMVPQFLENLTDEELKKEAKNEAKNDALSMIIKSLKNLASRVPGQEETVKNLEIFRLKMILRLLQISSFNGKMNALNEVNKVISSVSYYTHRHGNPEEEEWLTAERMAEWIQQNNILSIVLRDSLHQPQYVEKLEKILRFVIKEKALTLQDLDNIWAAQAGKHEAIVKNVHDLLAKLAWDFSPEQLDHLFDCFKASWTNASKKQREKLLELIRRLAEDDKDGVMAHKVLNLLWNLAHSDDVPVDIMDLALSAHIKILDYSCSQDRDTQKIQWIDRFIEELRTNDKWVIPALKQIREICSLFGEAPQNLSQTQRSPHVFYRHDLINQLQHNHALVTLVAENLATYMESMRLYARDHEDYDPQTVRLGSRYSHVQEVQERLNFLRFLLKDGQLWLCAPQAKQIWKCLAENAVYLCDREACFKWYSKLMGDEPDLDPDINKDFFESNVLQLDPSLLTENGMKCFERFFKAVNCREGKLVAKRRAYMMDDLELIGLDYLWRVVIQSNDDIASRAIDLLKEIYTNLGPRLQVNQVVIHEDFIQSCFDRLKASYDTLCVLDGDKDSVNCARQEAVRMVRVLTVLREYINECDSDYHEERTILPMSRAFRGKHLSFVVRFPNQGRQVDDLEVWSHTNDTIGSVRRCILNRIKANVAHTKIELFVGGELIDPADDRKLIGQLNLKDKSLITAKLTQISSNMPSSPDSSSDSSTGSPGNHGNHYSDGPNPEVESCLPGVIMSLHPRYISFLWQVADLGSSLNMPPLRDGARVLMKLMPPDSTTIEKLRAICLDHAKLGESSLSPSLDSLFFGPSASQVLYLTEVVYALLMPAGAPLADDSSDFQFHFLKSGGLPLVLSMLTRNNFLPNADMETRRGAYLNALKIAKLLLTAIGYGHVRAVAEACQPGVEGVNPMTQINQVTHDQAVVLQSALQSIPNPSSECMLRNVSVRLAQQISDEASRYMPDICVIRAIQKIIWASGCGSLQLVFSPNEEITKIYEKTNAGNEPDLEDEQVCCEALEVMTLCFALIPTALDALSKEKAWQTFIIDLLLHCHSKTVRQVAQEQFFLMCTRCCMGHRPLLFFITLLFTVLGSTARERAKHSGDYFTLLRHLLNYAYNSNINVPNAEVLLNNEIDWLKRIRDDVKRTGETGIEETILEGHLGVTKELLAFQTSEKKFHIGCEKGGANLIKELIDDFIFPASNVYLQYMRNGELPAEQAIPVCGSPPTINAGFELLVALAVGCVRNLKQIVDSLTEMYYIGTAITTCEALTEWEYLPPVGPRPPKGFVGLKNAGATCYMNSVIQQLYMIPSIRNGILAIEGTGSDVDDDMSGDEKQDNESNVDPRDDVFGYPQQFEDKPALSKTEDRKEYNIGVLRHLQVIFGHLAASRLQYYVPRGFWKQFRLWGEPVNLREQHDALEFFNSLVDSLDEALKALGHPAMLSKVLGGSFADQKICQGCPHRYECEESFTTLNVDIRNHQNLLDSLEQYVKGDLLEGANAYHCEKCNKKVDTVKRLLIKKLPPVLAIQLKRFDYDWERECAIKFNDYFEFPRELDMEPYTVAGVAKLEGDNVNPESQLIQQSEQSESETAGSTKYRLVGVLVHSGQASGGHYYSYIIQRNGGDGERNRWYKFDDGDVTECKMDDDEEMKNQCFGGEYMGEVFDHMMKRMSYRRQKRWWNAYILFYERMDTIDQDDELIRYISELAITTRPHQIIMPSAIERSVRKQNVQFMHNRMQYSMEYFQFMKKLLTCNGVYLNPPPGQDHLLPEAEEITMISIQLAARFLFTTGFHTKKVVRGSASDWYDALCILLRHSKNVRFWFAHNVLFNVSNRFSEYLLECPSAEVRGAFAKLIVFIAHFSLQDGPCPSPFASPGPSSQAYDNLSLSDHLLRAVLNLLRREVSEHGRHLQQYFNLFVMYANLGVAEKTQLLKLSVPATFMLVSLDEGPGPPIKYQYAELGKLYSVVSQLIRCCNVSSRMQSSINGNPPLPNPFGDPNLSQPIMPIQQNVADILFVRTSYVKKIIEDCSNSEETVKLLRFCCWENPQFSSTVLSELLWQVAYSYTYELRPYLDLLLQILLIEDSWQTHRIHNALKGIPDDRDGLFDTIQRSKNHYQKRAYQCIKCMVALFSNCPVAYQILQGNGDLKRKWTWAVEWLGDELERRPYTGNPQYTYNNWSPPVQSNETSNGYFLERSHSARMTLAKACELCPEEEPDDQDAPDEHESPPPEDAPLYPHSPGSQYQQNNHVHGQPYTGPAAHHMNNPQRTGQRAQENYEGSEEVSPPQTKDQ
Chain of UniProt P51784 (P51784 whole entry): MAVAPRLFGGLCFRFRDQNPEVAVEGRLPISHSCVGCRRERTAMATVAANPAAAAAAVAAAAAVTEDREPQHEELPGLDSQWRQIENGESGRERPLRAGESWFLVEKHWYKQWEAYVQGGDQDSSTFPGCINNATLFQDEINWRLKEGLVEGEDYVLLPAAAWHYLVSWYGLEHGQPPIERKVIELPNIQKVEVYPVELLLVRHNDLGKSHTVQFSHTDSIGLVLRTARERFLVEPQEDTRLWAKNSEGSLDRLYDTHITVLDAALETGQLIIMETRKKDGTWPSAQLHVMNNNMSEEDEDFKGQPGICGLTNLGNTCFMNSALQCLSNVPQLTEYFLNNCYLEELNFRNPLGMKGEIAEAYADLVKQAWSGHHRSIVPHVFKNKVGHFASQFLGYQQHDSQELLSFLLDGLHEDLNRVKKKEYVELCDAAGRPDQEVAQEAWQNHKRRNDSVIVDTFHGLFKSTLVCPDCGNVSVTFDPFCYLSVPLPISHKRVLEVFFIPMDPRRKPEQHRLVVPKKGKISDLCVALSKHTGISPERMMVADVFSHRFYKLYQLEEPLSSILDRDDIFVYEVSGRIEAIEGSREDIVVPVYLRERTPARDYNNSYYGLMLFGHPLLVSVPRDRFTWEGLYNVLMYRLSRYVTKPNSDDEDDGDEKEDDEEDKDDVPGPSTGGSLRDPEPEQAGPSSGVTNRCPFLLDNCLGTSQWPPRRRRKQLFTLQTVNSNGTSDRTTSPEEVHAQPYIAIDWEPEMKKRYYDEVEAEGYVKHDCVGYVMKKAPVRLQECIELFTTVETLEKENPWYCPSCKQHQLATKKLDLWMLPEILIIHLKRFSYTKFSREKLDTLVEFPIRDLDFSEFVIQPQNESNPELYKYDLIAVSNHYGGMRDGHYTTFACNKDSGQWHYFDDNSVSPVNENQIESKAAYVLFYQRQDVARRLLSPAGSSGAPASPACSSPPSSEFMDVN
Chain of UniProt O00487 (O00487 whole entry): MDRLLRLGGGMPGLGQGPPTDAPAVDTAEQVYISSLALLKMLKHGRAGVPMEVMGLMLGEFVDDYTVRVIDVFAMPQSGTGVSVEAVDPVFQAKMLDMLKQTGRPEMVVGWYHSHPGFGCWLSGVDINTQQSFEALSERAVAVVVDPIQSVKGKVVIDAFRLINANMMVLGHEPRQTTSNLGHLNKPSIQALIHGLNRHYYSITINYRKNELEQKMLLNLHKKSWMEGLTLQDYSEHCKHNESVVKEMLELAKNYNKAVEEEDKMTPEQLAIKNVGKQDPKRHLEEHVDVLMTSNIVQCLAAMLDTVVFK

O=C(CCl)NCCc1ccc(F)cc1
inactive: USP9X -0.0191 | UniProt O00487 0.113 | UniProt O00507 -0.114 | UniProt P51784 0.00457 | UniProt Q5T2D3 0.0738 | UniProt Q8TE49 -0.0633 | UniProt Q9P2H5 0.297 | UniProt Q9UGI0 -0.491 | YOD1 0.0794
